Assay [1] concerns Plasmodium falciparum Sir2 (PF13_0152, Sir2A). As to the kind of experiment: pfSir2 binders on small-molecule microarrays, primary screen, biochemical, small-molecule microarray, 635 nm fluorescence (AID 1098).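 Further: score merges spot fluorescence intensity with its signal-to-noise ratio.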 Conditions: small-molecule microarray binding, fluorescence 635 nm; higher = more signal.
Assay [2] is described as follows: small-molecule microarray binders of probe aDKK1, primary screen, biochemical, biotinylated probe, 635/667 nm fluorescence (AID 1099).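 Further: score merges 667nm spot fluorescence with signal to noise across triplicate slides; reference of the scale not given here.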 The settings on record: higher = more signal.
Assay [3] in a line: small-molecule microarray binders of probe aCHRDL2, primary screen, biochemical, biotinylated probe, 635/667 nm fluorescence (AID 1100). The settings on record: higher = more signal.
The nature of assay [4]: splicing luciferase reporter signal modulators, primary screen, spliceosome inhibition project, cell-based, HEK293, splice +/- reporter (AID 1101).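 Further: HEK293 cells carrying a splicing-competent luciferase reporter gene; test concentration not given here.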 Conditions: luminescence, 24 h, higher = more signal, called active from +8 up or from −8 down. In general terms: Reporter assays use an easily measured gene product as a stand-in for the process of interest.
In assay [5] the target is Fibroblast growth factor 10 (Homo sapiens) (UniProt O15520). Put plainly: FGF10 binders on small-molecule microarrays, primary screen, biochemical, small-molecule microarray, 635 nm fluorescence (AID 1102). The settings on record: FGF10 binding, fluorescence 635 nm, higher = more signal.
Assay [6] relates to glycogen synthase kinase-3 (GSK3A per assay name; protocol says GSK3B). Put plainly: GSK3 binders on small-molecule microarrays, primary screen, biochemical, small-molecule microarray, 635 nm fluorescence, GSK3A (AID 1103). Further: the record names both GSK3A and GSK3B. Conditions: small-molecule microarray binding, fluorescence 635 nm; higher = more signal.
Assay [7] concerns the target Epidermal growth factor receptor (Homo sapiens) (UniProt P00533). Put plainly: EGFR binders on small-molecule microarrays, primary screen, biochemical, small-molecule microarray, 635 nm fluorescence (AID 1104).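 Further: score merges 667 nm emission intensity with spot signal to noise over triplicate slides.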 Conditions: EGFR binding, higher = more signal.
Assay [8] concerns the target Follistatin-related protein 3 (Homo sapiens) (UniProt O95633). Put plainly: FSTL3 binders on small-molecule microarrays, primary screen, biochemical, small-molecule microarray, 635 nm fluorescence (AID 1105).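 Further: score merges emission near 667 nm and signal to noise per printed spot across three slides.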 The settings on record: FSTL3 binding, higher = more signal.
The target of assay [9] is Dickkopf-related protein 1 (Homo sapiens) (UniProt O94907). Put plainly: DKK1 binders on small-molecule microarrays, primary screen, biochemical, small-molecule microarray, 635 nm fluorescence scan (AID 1106).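 Further: score merges emission near 667 nm with signal to noise over three replicate slides.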 Conditions: DKK1 binding, higher = more signal.
For assay [10], the system named is Inhibin beta A chain (activin A). As to the kind of experiment: INHBA (activin A) binders on microarrays, primary screen, biochemical, small-molecule microarray, 635 nm fluorescence scan (AID 1107).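 Further: mouse activin A protein probed at 4.33 µg/mL on printed slides; score merges bound-protein fluorescence near 667 nm with spot signal-to-noise.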 The settings on record: small-molecule microarray binding, higher = more signal.

Active and inactive are the calls of the source.

Dickkopf-related protein 1 (Homo sapiens), sequence (O94907 whole entry, looked up): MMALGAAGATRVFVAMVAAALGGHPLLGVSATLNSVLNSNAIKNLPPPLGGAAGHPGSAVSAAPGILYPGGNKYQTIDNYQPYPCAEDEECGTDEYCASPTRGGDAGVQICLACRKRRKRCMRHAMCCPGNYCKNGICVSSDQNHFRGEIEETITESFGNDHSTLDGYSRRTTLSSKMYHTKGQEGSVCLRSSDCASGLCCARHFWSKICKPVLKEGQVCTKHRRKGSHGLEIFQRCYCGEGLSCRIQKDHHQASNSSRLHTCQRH
Fibroblast growth factor 10 (Homo sapiens), sequence (O15520 whole entry, looked up): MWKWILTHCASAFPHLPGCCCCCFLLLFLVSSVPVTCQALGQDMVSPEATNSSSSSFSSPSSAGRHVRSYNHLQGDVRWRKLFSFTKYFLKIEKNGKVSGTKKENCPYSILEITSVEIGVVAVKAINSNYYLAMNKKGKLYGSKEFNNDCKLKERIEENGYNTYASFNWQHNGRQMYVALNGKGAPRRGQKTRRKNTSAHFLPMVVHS
Epidermal growth factor receptor (Homo sapiens), sequence (P00533 whole entry, looked up): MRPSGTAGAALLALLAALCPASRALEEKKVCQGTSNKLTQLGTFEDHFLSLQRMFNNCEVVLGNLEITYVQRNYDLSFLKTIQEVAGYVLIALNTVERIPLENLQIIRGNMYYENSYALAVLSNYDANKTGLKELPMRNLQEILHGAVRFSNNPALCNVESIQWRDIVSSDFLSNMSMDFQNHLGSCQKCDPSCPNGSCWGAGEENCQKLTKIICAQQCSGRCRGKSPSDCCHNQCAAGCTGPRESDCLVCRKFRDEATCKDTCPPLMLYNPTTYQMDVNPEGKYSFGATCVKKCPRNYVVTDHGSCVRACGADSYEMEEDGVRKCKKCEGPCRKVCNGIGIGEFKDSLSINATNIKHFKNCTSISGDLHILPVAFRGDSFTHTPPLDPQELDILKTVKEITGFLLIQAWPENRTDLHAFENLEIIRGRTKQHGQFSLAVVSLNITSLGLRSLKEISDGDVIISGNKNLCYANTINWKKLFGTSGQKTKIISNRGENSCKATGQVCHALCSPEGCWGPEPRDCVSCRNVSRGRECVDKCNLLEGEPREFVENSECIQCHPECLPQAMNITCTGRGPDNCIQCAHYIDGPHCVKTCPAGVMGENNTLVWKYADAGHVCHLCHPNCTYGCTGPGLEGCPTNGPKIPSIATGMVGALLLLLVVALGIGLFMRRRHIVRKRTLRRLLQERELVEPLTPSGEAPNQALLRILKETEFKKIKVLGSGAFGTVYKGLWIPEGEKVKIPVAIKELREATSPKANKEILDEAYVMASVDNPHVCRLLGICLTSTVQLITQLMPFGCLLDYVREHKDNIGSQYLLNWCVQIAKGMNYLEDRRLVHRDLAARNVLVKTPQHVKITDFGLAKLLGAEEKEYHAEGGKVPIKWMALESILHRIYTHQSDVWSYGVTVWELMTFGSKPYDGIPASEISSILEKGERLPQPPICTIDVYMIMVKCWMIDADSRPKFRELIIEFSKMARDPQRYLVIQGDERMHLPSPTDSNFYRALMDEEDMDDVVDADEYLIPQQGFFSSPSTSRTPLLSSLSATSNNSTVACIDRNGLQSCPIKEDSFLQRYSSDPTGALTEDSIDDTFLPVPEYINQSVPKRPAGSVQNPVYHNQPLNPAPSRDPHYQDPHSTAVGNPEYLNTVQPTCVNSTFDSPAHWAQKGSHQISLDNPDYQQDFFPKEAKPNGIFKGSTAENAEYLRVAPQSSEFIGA
Follistatin-related protein 3 (Homo sapiens), sequence (O95633 whole entry, looked up): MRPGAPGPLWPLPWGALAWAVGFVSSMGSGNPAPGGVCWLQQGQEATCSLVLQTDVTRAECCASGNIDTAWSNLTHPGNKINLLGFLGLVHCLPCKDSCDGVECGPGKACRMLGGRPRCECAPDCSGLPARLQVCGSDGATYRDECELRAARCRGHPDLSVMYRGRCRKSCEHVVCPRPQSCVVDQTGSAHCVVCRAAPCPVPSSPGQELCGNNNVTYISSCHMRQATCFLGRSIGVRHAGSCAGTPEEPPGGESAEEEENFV

Turning to `CC(C)C[C@@H]1NC(=O)[C@@H]2C[C@H](C(=O)NCCCC[N+](C)(C)C)[C@H](c3cccc(OCCO)c3)N2C1=O`, the composite z-score was 1.66 in assay [1]; -0.184 in assay [2]; -0.103 in assay [3]; 0.59 in assay [5]; 0.914 in [6]; 0.357 in [7]. Also, the composite z-score came out at 1.31 in assay [8], 1.95 in [9] and 0.88 in assay [10]. In addition, in [4], the z-score was -0.44 (inactive).

`N#Cc1ccc(NN2C(C(O)c3ccco3)C=CC3C(=O)N(c4ccccc4)C(=O)C32)cc1` (stereo not given): the composite z-score in assay [1] is 0.939; in assay [2], 0.565; in assay [3] it was 0.843; in assay [5], 0.505; in assay [6] it was -0.202; in [7], 0.0343. The results for the composite z-score in assay [8], in assay [9] and in assay [10] were 0.0837, 0.18 and 0.921, respectively. Besides, the z-score in [4] was 1.07 (inactive).

`CN(C)C(=O)[C@@]1(Cc2ccccc2N=[N+]=[N-])N=C(c2ccc(OCCCO)cc2)O[C@H]1c1ccccc1N=[N+]=[N-]`: the composite z-score in assay [1] amounted to 0.974; in assay [2], 1.19; in assay [3], 0.7; in assay [5], 0.817; in assay [6], 1.29; in assay [7], 0.284. The composite z-score in [8] came to 0.347; in assay [9], 0.0393; in assay [10], 1.28. Also, the z-score in assay [4] was -0.167 (inactive).

In the case of `CC(C)(C)OC(=O)CC[C@@]1(C(=O)N2CCCCC2)N=C(c2ccc(OCCCO)cc2)O[C@@H]1c1ccccc1CN=[N+]=[N-]`, the composite z-score in assay [1] is 1.24; in assay [2] it was 0.754; in assay [3], 0.881; in [5], 0.56; in [6] it was 0.53; in assay [7], 0.0678. Moreover, the values for the composite z-score in assay [8], in [9] and in [10] were 1.06, -0.0065 and 0.534, respectively. In [4], the z-score is -2.55 (inactive).

As for `COC(=O)C(CC#Cc1ccc2c(c1)[C@]1(C(=O)N2)[C@H](C(=O)N2CCc3cc(OC)c(OC)cc3C2)[C@H]2C(=O)O[C@H](c3ccccc3)[C@H](c3ccccc3)N2[C@@H]1c1ccc(O)cc1)C(=O)OC`, the composite z-score turned out to be 1.06 in assay [1]; 0.432 in assay [2]; 0.417 in assay [3]; 1.4 in assay [5]; 1.35 in assay [6]; 0.919 in assay [7]. Besides, the composite z-score in assay [8] was 1.43; in assay [9], 1.71; in [10], -0.227. In [4], the z-score is 0.362 (inactive).

As for `Cc1ccc(S[C@]2(C(=O)NCC(C)C)CC(=O)N(C3CCCCC3)[C@@H]2c2ccc(CO)cc2I)cc1`, the composite z-score in [1] was 0.42; in assay [2] it was 0.0006; in assay [3] it was 0.421; in assay [5], 0.231; in [6], 0.296; in [7], 0.21. Further, the composite z-score is 0.468 in assay [8], -0.147 in assay [9] and 0.83 in assay [10]. For the same molecule, the z-score in assay [4] was -1.4 (inactive).

Consider `O=[N+]([O-])c1ccc(C[n+]2ccc(-c3ccc(CO)cc3)cc2)o1`, for which the composite z-score in [1] was 1.2; in [2], -0.0024; in assay [3], 0.192; in assay [5], 0.527; in [6] it was 0.213; in [7], 0.224. The composite z-score was determined as 1.45 in [8], 0.253 in assay [9] and 1.86 in assay [10]. Further, the z-score in [4] is -0.0885 (inactive).

For the molecule `CN(C)C(=O)[C@@]1(CCC(=O)OC(C)(C)C)COC(c2ccc(OCCCO)cc2)=N1`, the composite z-score in assay [1] is 0.999; in assay [2], 0.66; in assay [3], 0.945; in [5], 0.625; in assay [6] it was -0.459; in [7], -0.785. The figures for the composite z-score in assay [8], in assay [9] and in assay [10] were -0.326, -1.19 and 0.279, respectively. For the same molecule, the z-score in [4] was 0.351 (inactive).

As to `CO[C@H]1O[C@H](CO)[C@@H](OC(=O)Nc2cccc(F)c2)[C@H](OC(=O)Nc2ccc3c(c2)OCO3)[C@H]1OC(=O)Nc1ccc2c(c1)OCO2`, the composite z-score in [1] amounted to 0.932; in assay [2] it was 0.0673; in [3] it was 0.307; in [5], 0.693; in [6] it was 0.26; in assay [7], 0.199. The composite z-score in assay [8] stood at 0.55; in assay [9] it was 0.177; in [10] it was 0.674. Moreover, the z-score in [4] was -0.197 (inactive).

In the case of `C=CC[C@]1(C(=O)NCC(O)CO)N=C(c2ccc(OCCCO)cc2)O[C@H]1c1ccccc1N=[N+]=[N-]` (stereo not given in full), the composite z-score is 0.939 in [1]; 0.731 in [2]; 1.28 in assay [3]; 0.258 in [5]; -0.216 in [6]; -0.0496 in assay [7]. Further, the composite z-score in [8] was -0.291; in assay [9], -0.379; in [10], 1.42. In addition, in assay [4], the z-score is -0.789 (inactive).

Turning to `C=CCOC(=O)[C@@H]1[C@H]2C(=O)O[C@H](c3ccccc3)[C@H](c3ccccc3)N2[C@H](c2ccc(OCCOC(=O)[C@@H]3C[C@@H]4C(=O)N5CCC[C@H]5C(=O)N4[C@@H]3c3cccc(OCCO)c3)cc2)[C@@]12C(=O)Nc1ccc(I)cc12`, the composite z-score in assay [1] was 1.04; in assay [2], -0.297; in [3], -0.121; in assay [5] it was 1.18; in assay [6], 1.12; in assay [7], 0.754. Besides, the composite z-score in [8] was determined as 1.11; in assay [9], 1.1; in assay [10] it was 0.607. Also, the z-score in assay [4] is -0.64 (inactive).

In the case of `CCCNC(=O)[C@@]1(Sc2ccc(C)cc2)CC(=O)N(Cc2ccccc2)[C@@H]1c1ccc(CO)cc1I`, the composite z-score in [1] came out at 0.523; in assay [2] it was 0.806; in [3] it was 0.484; in assay [5], 0.559; in assay [6] it was 0.108; in [7], 0.183. The figures for the composite z-score in [8], in [9] and in [10] were 0.942, 0.353 and 1.47, respectively. Further, in [4], the z-score was -0.494 (inactive).

Regarding `CC(C)[Si](C#C[Si](C(C)C)(C(C)C)C(C)C)(O[C@H](C)c1cn(Cc2cccc(Cl)c2)nn1)C(C)C`, the composite z-score in [1] was 0.259; in assay [2], -0.493; in assay [3] it was -0.578; in [5], 0.539; in assay [6], 1.14; in assay [7], 0.863. Further, the composite z-score is 0.433 in assay [8], 0.459 in assay [9] and -0.33 in [10]. Also, the z-score in [4] is -0.589 (inactive).

With `COC(=O)[C@H]1N=C(c2ccc(OCCCO)cc2)O[C@H]1c1ccccc1CN=[N+]=[N-]`, the composite z-score in [1] was 0.555; in assay [2] it was 0.613; in [3] it was 1.22; in assay [5], -0.418; in [6] it was -1.04; in [7] it was -0.771. For the same molecule, the figures for the composite z-score in assay [8], in assay [9] and in [10] were -0.605, -1.56 and 0.635, respectively. The z-score in assay [4] was -0.0171 (inactive).

With `COCCCNC(=O)[C@]1(Cc2ccccc2CN=[N+]=[N-])N=C(c2ccc(OCCCO)cc2)O[C@@H]1c1ccccc1CN=[N+]=[N-]`, the composite z-score in assay [1] came out at 1.59; in assay [2], 1.35; in assay [3], 1.25; in assay [5], 0.944; in [6] it was 1.19; in assay [7], 0.119. Further, the composite z-score in assay [8] was 0.07; in assay [9], -0.214; in [10], 0.413. The z-score in [4] is 0.438 (inactive).

As for `O=C1N(CCS(=O)(=O)c2ccccc2)c2ccccc2[C@H]2OC(c3ccc(OCCCO)cc3)=N[C@@]12CCS(=O)(=O)c1ccccc1`, the composite z-score in assay [1] is 1.31; in assay [2], 1.59; in [3] it was 1.16; in [5], 1.35; in [6] it was 1.31; in assay [7], 0.736. Also, the values for the composite z-score in assay [8], in [9] and in assay [10] were 1.31, 0.9 and 1.29, respectively. In addition, in assay [4], the z-score was -0.0214 (inactive).
